ATG4B inh: blocks human ATG4B protease cleavage of LC3 substrate; Q9Y4P1; ATG4B cleavage of LC3-PLA2, NBD-HPC fluorescence, 1 h; inhibition, % at 8.33 µM; 0.51% of 340,000 active; in the data active = inhibition above about 40%
FAS TE block: inhibitors of human fatty acid synthase thioesterase domain; P49327; recombinant FAS-TE, OMFH fluorogenic substrate, fluorescence endpoint; inhibition, % at 15 µM; 0.67% of 360,000 active;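 active = compounds whose normalised, plate-corrected inhibition of enzyme fluorescence in the single-dose primary screen is 50% or more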;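 also: 0% = DMSO with enzyme and 100% = substrate without enzyme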
Target sequence (P49327 whole entry, looked up, the tested form may be a part): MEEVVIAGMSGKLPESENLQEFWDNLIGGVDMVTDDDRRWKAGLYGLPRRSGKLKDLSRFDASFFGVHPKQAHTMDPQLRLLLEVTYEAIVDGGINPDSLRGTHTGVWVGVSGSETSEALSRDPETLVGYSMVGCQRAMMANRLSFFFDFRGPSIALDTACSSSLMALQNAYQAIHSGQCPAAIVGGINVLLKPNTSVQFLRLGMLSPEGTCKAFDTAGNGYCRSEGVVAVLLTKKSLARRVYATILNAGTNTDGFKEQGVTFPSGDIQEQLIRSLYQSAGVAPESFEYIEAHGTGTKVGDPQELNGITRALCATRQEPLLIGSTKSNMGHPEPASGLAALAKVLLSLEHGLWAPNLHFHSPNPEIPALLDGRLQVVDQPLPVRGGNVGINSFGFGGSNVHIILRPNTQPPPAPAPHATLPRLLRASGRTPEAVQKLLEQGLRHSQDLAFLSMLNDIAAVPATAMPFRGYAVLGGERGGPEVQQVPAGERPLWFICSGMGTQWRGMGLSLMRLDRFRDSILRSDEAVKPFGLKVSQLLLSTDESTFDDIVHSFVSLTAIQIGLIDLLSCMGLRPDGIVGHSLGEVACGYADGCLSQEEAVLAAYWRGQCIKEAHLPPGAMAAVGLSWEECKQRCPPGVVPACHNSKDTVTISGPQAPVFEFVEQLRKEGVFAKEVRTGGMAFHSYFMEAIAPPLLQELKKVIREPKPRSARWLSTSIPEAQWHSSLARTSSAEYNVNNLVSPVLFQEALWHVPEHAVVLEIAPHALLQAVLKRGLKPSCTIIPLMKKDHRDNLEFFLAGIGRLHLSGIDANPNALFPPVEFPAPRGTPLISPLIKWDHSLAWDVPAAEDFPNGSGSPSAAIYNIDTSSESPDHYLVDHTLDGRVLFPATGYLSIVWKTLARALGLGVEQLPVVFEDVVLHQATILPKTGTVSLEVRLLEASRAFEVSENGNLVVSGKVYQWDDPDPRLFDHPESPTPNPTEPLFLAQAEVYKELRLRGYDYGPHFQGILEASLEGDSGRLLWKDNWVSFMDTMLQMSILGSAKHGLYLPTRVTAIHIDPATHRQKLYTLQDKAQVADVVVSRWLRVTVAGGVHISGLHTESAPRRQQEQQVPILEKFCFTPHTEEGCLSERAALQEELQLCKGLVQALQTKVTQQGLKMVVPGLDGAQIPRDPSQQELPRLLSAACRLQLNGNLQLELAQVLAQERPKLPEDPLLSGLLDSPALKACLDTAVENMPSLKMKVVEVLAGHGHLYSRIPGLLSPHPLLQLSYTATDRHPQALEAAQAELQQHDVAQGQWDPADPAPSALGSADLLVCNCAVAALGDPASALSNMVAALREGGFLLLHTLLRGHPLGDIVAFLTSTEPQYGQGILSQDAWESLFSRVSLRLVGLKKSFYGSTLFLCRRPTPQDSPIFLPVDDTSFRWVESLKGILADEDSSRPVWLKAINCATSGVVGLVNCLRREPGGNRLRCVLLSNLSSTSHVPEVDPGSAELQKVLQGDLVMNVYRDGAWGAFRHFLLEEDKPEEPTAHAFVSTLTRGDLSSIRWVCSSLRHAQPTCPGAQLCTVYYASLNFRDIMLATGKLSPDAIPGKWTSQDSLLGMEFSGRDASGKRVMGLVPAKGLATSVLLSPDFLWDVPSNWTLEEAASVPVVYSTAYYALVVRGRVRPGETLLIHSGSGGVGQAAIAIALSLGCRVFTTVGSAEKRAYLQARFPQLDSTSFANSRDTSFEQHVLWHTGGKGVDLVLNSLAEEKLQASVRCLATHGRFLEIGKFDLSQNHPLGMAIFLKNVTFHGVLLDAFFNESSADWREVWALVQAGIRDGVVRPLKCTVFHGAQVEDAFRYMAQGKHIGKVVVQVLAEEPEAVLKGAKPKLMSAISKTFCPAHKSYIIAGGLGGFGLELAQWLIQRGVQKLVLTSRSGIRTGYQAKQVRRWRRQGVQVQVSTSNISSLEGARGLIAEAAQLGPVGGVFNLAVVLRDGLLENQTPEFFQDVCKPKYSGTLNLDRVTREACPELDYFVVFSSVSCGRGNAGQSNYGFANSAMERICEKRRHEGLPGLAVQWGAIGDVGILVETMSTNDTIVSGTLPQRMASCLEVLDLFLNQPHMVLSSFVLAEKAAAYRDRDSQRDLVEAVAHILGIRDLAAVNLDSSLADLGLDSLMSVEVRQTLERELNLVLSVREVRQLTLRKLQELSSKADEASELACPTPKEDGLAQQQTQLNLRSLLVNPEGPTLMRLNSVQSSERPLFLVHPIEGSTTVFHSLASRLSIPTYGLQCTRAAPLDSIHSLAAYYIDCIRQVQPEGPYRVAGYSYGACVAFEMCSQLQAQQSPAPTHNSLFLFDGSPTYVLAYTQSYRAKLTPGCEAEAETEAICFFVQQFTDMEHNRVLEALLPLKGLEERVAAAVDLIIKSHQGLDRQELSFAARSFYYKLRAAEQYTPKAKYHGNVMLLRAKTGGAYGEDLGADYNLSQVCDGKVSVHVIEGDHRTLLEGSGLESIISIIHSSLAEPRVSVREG
NadD inh: inhibitors of Staphylococcus aureus NadD. purified NadD enzyme, colorimetric absorbance read-out. inhibition, % at 20 µM. 0.78% of 360,000 active; in the data active = inhibition above about 26%
SUMO Mot1 rescue: inhibitors of SUMOylation pathway: yeast Mot1-301 growth rescue; S. cerevisiae Mot1-301 growth rescue, ATP luminescence, 38.5C; percent above DMSO median, 100 means doubled; growth rescue, % at 18.8 µM; 1% of 320,000 active;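 active = every valid replicate shows activation above 250% relative to neutral control wells; inactive = the rest, any valid replicate at or below 250%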;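 also: OY570 slx delta 5 strain wells were the positive control but not used for scaling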
Calb FLC: C. albicans growth modulation with fluconazole; growth inhibition, % (test concentration not listed); C. albicans CaCi-2 (fluconazole-resistant clinical isolate) + fluconazole, Alamar Blue growth, 48 h; 0.57% of 300,000 active;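 active = growth inhibition above about 58% in most replicates, limit read from the data, passing the limit was not always enough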;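 also: all wells also contain fluconazole at 8 µg/ml as a sub-toxic cotreatment; 0% = median of DMSO wells and 100% = median of geldanamycin control wells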
ATG4B confirm: ATG4B (human) inhibition, single-dose confirmed. inhibition, % at 8.33 µM. 92% of 320 active. ATG4B protease fluorescent substrate cleavage assay. shares compounds with ATG4B inh; in the data active = inhibition above about 39%
PLA2 ctr: inhibits human PLA2, flagging false ATG4B inhibitors. inhibition, % at 8.33 µM. shares compounds with ATG4B inh. 66% of 1,600 active. AID 588402. purified PLA2, NBD-C6-HPC fluorescence, 45 min; in the data active = inhibition above about 50%
FAS-TE conf: FAS thioesterase (human) inhibition, confirmation; shares compounds with FAS TE block; recombinant FAS-TE, OMFH fluorogenic substrate, fluorescence; inhibition, % at 15 µM; 45% of 2,300 active; AID 624325;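 active = compounds inhibiting the enzyme by at least 50% at 15 µM in any one of the replicates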;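 also: 0% = enzyme with DMSO only and 100% = wells lacking enzyme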
NadD inh conf: NadD (S. aureus) inhibition, single concentration confirmation. shares compounds with NadD inh. purified S. aureus NadD, colorimetric enzyme assay. inhibition, % at 20 µM. 13% of 2,000 active; in the data active = inhibition mostly above about 42%, no sharp cut-off; inactive = mostly below about 42%
Active calls of the source: *; ? = inconclusive; . = not tested or not shown. Shown are actives, neighbours in structure and some others; about 3.1% of the full set was active somewhere.

SMILES	ATG4B inh	FAS TE block	NadD inh	SUMO Mot1 rescue	Calb FLC	PLA2 ctr	FAS-TE conf	others
CCNc1ccc(Br)cc(C(=O)/C=C/c2ccccc2Cl)c1=O	51*	4	34*	-10	19	-7	.	NadD inh conf=18
CC(=O)Nc1cnc(/C=C\CCCO)cn1	.	-8	1	.	.	.	.
Cc1cc(C)c(Nc2cc(S(=O)(=O)O)c(N)c3c2C(=O)c2ccccc2C3=O)c(C)c1	49*	75*	30*	-25	.	72*	46
CN(C)N=C1c2cc(S(=O)(=O)N3CCOCC3)ccc2-c2ccc(S(=O)(=O)N3CCOCC3)cc21	-5	50*	-9	0	1	.	25
O=C(O)c1ccc(N/N=C/c2ccc(OC(=O)c3ccccc3Cl)cc2)cc1	94*	19	11	0	9	96*	.
Oc1ccc(Cl)cc1Sc1cc(Cl)ccc1O	47*	88*	-1	.	.	25	98*	ATG4B confirm=59*
N#C/C(=C\c1ccc(-c2ccccc2[N+](=O)[O-])o1)C(=O)Nc1nc(-c2cccs2)cs1	67*	21	34*	-7	-1	76*	.	NadD inh conf=-5
CC(/C=C1\SC(=S)N(c2ccc(C(=O)O)cc2)C1=O)=C\c1ccccc1	52*	90*	14	10	20	47	14	ATG4B confirm=44*
COc1cc(/C=C2\SC(=Nc3ccccc3)N(CCc3c[nH]c4ccccc34)C2=O)ccc1OC(C)C(=O)O (stereo not given)	46*	28	19	-10	32	19	.	ATG4B confirm=51*
CC(C)c1ccc(NC(=O)CCCN2C(=S)NC(C)(C)CC2C)cc1 (stereo not given)	-5	9	4	-4	-11	.	.
C=C1C(O)[C@@H]2O[C@]3(CC[C@H](/C=C/C(C)[C@@H]4CC(C)=CC5(O[C@H](C[C@@](C)(O)CO)CCC5O)O4)O3)CC[C@H]2O[C@@H]1C(O)CC(C)[C@H]1OC2(CCCCO2)CCC1C (stereo not given in full)	2	.	.	-14	.	.	.
CC1=NN2C(=N)/C(=C\c3cc(C)n(-c4ccccc4)c3C)C(=O)N=C2S1	4	-3	3	21	-23	.	.
CCCCCn1c(CN2CCN(CCO)CC2)nc2c1c(=O)n(C)c(=O)n2C	-1	0	5	169	-2	.	.
Cc1ccccc1NC(=O)c1ccc(NS(=O)(=O)c2cc(C(C)(C)C)cc(C)c2C)cc1	47*	35	41*	.	?	42	.	NadD inh conf=26
Cc1ccc2nc(NC(=O)C3CCN(S(=O)(=O)c4cccs4)CC3)sc2c1	0	68*	5	-16	39	.	30
CCC(CC)C1=NN2C(=N)/C(=C\c3cc(C)n(-c4cccc(C)c4)c3C)C(=O)N=C2S1	59*	-5	41*	4	20	9	.	ATG4B confirm=48*
COc1ccc(Cc2c(C3CCCCC3)nc3ccc(Br)cn23)c(C)c1	.	-6	5	.	.	.	.
O=C(CCSCCc1ccccn1)Nc1cccc([N+](=O)[O-])c1	-3	19	-1	33	-7	.	.
CCc1ccc(N2CC(C(=O)Nc3cccc(C(=O)NC4CC4)c3)CC2=O)cc1 (stereo not given)	6	-16	-1	0	.	.	.
COc1cc(C2c3cc4c(cc3OC(NCCc3ccccc3)C2C)OCO4)cc(OC)c1OC (stereo not given)	3	21	-2	.	.	.	.
CNC(=S)N1N=C(c2ccc(C)cc2)CC1c1ccc(Cl)cc1 (stereo not given)	7	26	3	-13	27	.	.
CCN(Cc1ccc2c(c1)OCO2)C(=O)CSc1ncnc2sccc12	3	14	1	158	.	.	.
S=c1[nH]nc(-c2cc(-c3ccccc3)n[nH]2)n1/N=C/c1ccccc1	-12	6	9	164	-4	.	.
CCN(Cc1ccccc1)c1ccc(N=Nc2nn(C)c(C)c2[N+](=O)[O-])cc1	53*	52*	4	-5	-13	35	36*
O=C(c1ccccc1NS(=O)(=O)c1ccc(F)cc1)N1CCOCC1	-1	-6	5	-14	-1	.	.
SMILES	ATG4B inh	FAS TE block	NadD inh	SUMO Mot1 rescue	Calb FLC	PLA2 ctr	FAS-TE conf	others
Cc1ccc(C(=O)NCC(=O)OCc2nnc(-c3ccc([N+](=O)[O-])cc3)o2)s1	-7	53*	3	-6	.	.	65*
Cc1ccc(N2C(=N)/C(=C3/Nc4ccccc4S3)C(c3ccccc3)C2=O)cc1 (stereo not given)	-6	63*	4	10	.	.	12
CCCCCCCCCCCCCCCCCCNc1ccn(C2OC(COP(=O)(O)OCC3OC(n4cc(F)c(=O)[nH]c4=O)CC3O)C(O)C2O)c(=O)n1 (stereo not given)	42*	55*	-5	.	.	41	27	ATG4B confirm=52*
Cc1ccc(C(=O)OCC(=O)N(C)C2CCS(=O)(=O)C2)cc1[N+](=O)[O-] (stereo not given)	-11	-6	-6	-8	-6	.	.
O=C1NC(Cc2ccccc2)c2nc3ccc(Cl)cc3c(=O)n2-c2ccccc21 (stereo not given)	.	.	.	-12	.	.	.
Cc1ncc(CC(=O)n2cc(C(=O)c3cc(F)ccc3O)cn2)s1	41*	-4	-2	21	7	50*	.
CC(C)(C)C(=O)NC(=S)N1CCCC1	1	-9	2	-10	10	.	.
O=C(O)c1cccc(NC(=S)N/N=C/c2ccccc2OCc2cccc(Br)c2)c1	47*	16	51*	.	-14	54*	.	NadD inh conf=72*
COC(=O)N/N=C/c1cc(Br)ccc1O	4	-2	2	-13	-5	.	.
COc1ccccc1OCc1nnc(SCC(=O)N2CCCCC2)o1	-1	-5	-9	.	-9	.	.
COc1ccc2[nH]c(O)c(N=NC(=O)c3ccc(NS(=O)(=O)c4cccs4)cc3)c2c1	-10	-17	27	10	.	.	.
CCc1nnc(NS(=O)(=O)c2ccc(N/C=C\C(=O)c3ccc4ccccc4c3)cc2)s1	50*	12	30*	-8	-7	11	.	ATG4B confirm=59*;NadD inh conf=50*
COc1ccc(C(=O)Nc2cccc(/C=C(\CCC(=O)O)c3nc4ccccc4s3)c2)cc1	59*	0	55*	-10	-2	74*	.	NadD inh conf=29
Cc1ccccc1C(=O)NC(=S)Nc1ccc(Cc2ccncc2)cc1	46*	7	5	17	22	49	.
CCOc1ccc(S(=O)(=O)N2CCCCC2)cc1NC(=O)CN1C(=O)NC(C)(c2ccc(C)cc2)C1=O (stereo not given)	-3	33	15	49	5	.	.
Cc1nc(N2CCN(S(=O)(=O)c3ccccc3C#N)CC2)c2c(-c3cccs3)csc2n1	-9	51*	11	11	0	.	30
